Test results taken from PubChem BioAssay AID651550 (National Center for Advancing Translational Sciences (NCATS), 2012).
Among all 360,000 compounds or so, about 1,100 (0.31%) were called active. Many of the other results were omitted from the sample, so actives are more common in it than they were. A number with no mark means an inactive call. Rule as the data show it: active = activity change below about -80%; inconclusive = mostly about -51% to -80%; inactive = weaker than that.

target: RAC-alpha serine/threonine-protein kinase (Homo sapiens) (UniProt P31749); test: HTS Assay for Inhibitors of Akt Phophorylation: Primary Screen; settings: Neuro2A IGF-stimulated pAkt S473 HTRF, 20 min; at 50 µM, active compounds read low
How it was run: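 Single-point screen (50 µM final compound) in Neuro2A cells stimulated 20 min with 6 nM IGF at 37 deg C. After lysis, Ser473-phosphorylated Akt read by HTRF (ex 330 nm, em 615/665 nm) as the 665/615 ratio.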
% is scaled to controls: 0 for no effect and ±100 for the full control effect.

| SMILES | activity change |
| --- | --- |
| CCN(C(=O)CSc1ncnc2c1cnn2-c1ccccc1)C1CCS(=O)(=O)C1 (centres undefined) | inactive |
| CCC(C)N(C(=O)CSc1ncnc2c1cnn2-c1ccccc1)C1CCS(=O)(=O)C1 (centres undefined) | inactive |
| CC(=O)NS(=O)(=O)c1ccc(NC(=O)/C=C/c2ccccc2Cl)cc1 | inactive |
| O=C(Nc1ncc2c(n1)-c1ccccc1OC2)c1ccc(Cl)cc1 | -120% (active) |
| Cc1cccc(NC(=O)Cn2cc(C(=O)c3ccco3)c3ccccc32)c1 | 11.5% |
| Cc1ccc2[nH]c(=O)c(COC(=O)c3ccccn3)cc2c1 | -7.82% |
| Cc1cccc(C)c1NC(=O)CCS(=O)(=O)c1cccc2nsnc12 | -101% (active) |
| COc1ccccc1NC(=O)C1CCCN1S(=O)(=O)c1ccc(Cl)cc1 (centres undefined) | inactive |
| CCc1ccc2c(c1)cc(CN(C(=S)Nc1ccccc1Cl)C1CC1)c1nnnn12 | -83.6% (active) |
| O=c1[nH]n2c(=O)c3c([nH]c2c1N=Nc1ccccc1)CCC3 | inactive |
| Cc1cccc(C(=O)OC(C)CN2CCCC2)c1 (centres undefined) | inactive |
| Cc1cc(Cl)ccc1OCc1nc(-c2ccncc2)no1 | inactive |
| COC(=O)c1ccc2nc(-c3ccc(F)cc3)c(Cc3ccc(C)cc3)n2c1 | inactive |
| COc1cccc(N(C(=O)CNC(=O)c2ccco2)C(C(=O)NC2CCCCC2)c2cccnc2)c1 (centres undefined) | inactive |
| COc1ccc(-c2cc3c(c4c2ccn4C)C2CCC3C2)cn1 (centres undefined) | inactive |
| CCCCCn1nnnc1-c1nc2cc3ccccc3cc2[nH]c1=O | inactive |
| Cc1cccc(N(C(=O)c2csnn2)C(C(=O)NCc2ccccc2)c2ccncc2)c1 (centres undefined) | inactive |
| CC1(C(=O)NCc2ccccc2)CN(S(C)(=O)=O)CC(=O)N1CC(F)(F)F (centres undefined) | inactive |
| Cc1cc(Br)cn2c(Cc3ccccc3C(F)(F)F)c(-c3ccc(Cl)cc3)nc12 | inactive |
| CSc1ccc(-c2c(C#N)c(N)nc3c2c(C)nn3-c2ccccc2)cc1 | -83.6% (active) |
| CCOc1ccc2c(c1)cc(CN(C(=O)CC)C1CCCCC1)c1nnnn12 | 1.69% |
| COCCN1C(=O)c2oc3c(C)cc(C)cc3c(=O)c2C1c1cccc(O)c1 (centres undefined) | -117% (active) |

| SMILES | activity change |
| --- | --- |
| CC(=O)Cc1nsc(NC(=O)c2csc3c2CCCC3)n1 | -104% (active) |
| Cc1cc(F)ccc1NC(=O)C(C)n1c2ccccc2c2nc(=O)cc(C)n21 (centres undefined) | inactive |
| CC1(C(=O)NCc2ccccc2)CSCC(=O)N1CCCN1CCOCC1 (centres undefined) | inactive |
| CCOC(=O)[C@]12CCCC=C1N(CCC1=CCCCC1)C(=O)[C@H](CC(=O)N1CCOCC1)C2 | inactive |
| CCC(c1nc2ccccc2[nH]1)n1c(=O)c(-c2cccs2)nc2ccccc21 (centres undefined) | inactive |
| CC1CCN(c2oc(-c3ccccc3F)nc2C#N)CC1 | inactive |
| CCOC(=O)NN1C(=O)c2ccccc2NC1c1ccccc1O (centres undefined) | inactive |
| Cc1ccc(S(=O)(=O)N(CC(=O)N2CCc3ccccc3C2)c2cccc(Cl)c2)cc1 | inactive |
| Cc1ccc(-c2nc(C#N)c(NCCCn3ccnc3)o2)cc1 | inactive |
| O=C(Nc1ncc2c(n1)CC(c1ccco1)CC2=O)c1ccc(Cl)cc1 (centres undefined) | inactive |
| COc1ccc(C(O)C(O)(C(=O)OC(C)C)c2ccc(C)cc2)cc1 (centres undefined) | inactive |
| CC(=O)N1CCC(C(=O)Nc2nc(-c3ccccc3)ns2)CC1 | inactive |
| CCOC(=O)CSc1nnc(CNc2ccc(F)cc2)o1 | inactive |
| O=C(NC(=O)c1ccc(Cl)c(Cl)c1)OC1CCS(=O)(=O)C1 (centres undefined) | inactive |
| Cc1[nH]c2ccccc2c1C(=O)c1cc([C@H](NC(=O)OC(C)(C)C)C(C)C)sc1N | inactive |
| CCOc1ccc(N(CC(=O)NCc2ccc(OC)cc2)S(=O)(=O)c2c(C)noc2C)cc1 | -134% (active) |
| O=C(CCn1ccc([N+](=O)[O-])n1)Nc1nccs1 | inactive |
| O=C(CN1C(=O)CCS(=O)(=O)c2ccccc21)NCc1ccc(F)cc1 | 11.8% |
| CC(C)CN1C(=O)CN(S(C)(=O)=O)CC1(C)C(=O)NCc1ccccc1 (centres undefined) | inactive |
| COc1ccc(N2c3ccccc3CN(Cc3ccccc3)[C@@H](C)[C@H]2Cc2ccc(-c3ccccc3)cc2)cc1 | inactive |
| CC(C)N1C(=O)c2ccccc2NC(=O)C1C(=O)NCc1cccs1 (centres undefined) | inactive |
| CC(=O)C[C@@H]1OC[C@H](CO)N1S(=O)(=O)c1ccc(C)cc1 | inactive |
